Screening results: PubChem BioAssay, National Center for Advancing Translational Sciences (NCATS)
This is a sample that favours compounds with a hit; in the whole collection about 19% have one here.
IL-1B inflam inh: inflammasome signaling inhibition, IL-1 beta readout. activity change, % at 57.5 µM. THP-1 LPS/ATP IL-1B secretion, AlphaLISA, 16 h; hits give low values. hit rate 4.7% among 360,000; in the data active means activity change below about -50%; inconclusive means mostly about -30% to -49%; further: on the % scale 0 is the no-effect control and ±100 the full control effect
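THP-1 cells pretreated 1 hr with compounds (up to 57.5 uM final), then stimulated with LPS (250 ng/mL final) plus ATP (1.25 mM final); secreted IL-1B measured by AlphaLISA after 16 hr, decreased signal indicating inhibition.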
SW480 rerep: inducers of DNA re-replication in SW480 colon cancer cells. SW480 DNA re-replication, Hoechst DNA content imaging, 48 h. Potency, µM (doses to about 46.1 µM), for inactives: at the highest dose re-replication activation, actives largely listed as activators. hit rate 1.8% among 340,000; further: potency means the concentration at half of the fitted maximal effect; % of control where 0% means no effect; nearly all actives have a fitted effect of over 55% in size
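DNA re-replication was detected as more nuclei of elevated Hoechst intensity after 48 hr exposure to compound (23 nL pinned per well of 250 cells).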
TDP1 cell CPT: DT40-hTDP1 cell growth loss with CPT | chicken DT40 Tdp1-/-;hTDP1 cells + 20 nM CPT, ATP luminescence, 48 h | Potency, µM (titrated, usually from 46.2 µM), without a hit: at the top dose activity change, negative = growth inhibition, hits mostly inhibitors | hit rate 12% among 420,000 | AID 686979; further: potency means the concentration at half of the fitted maximal effect; on the % scale 0 is the no-effect control and ±100 the full control effect; nearly all actives have a fitted effect of over 55% in size
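Chicken DT40 Tdp1-/- cells complemented with human TDP1, 400 cells/well, exposed to compounds plus 20 nM camptothecin for at least 48 h at 37 C; viability read as ATP content by CellTiter-Glo luminescence.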
MCF10A rerep: DNA re-replication induction in MCF 10a cells; AID 624296; hit rate 2.9% among 350,000; MCF 10A DNA re-replication, Hoechst nuclear intensity, 48 h; Potency, µM (top dose mostly 46.1 µM), inactives show at the highest dose activity, positive = re-replication, hits mostly activators; further: potency means the concentration at half of the fitted maximal effect; % of control where 0% means no effect; nearly all actives have a fitted effect of over 50% in size
TDP1 cell noCPT: qHTS for Inhibitors of human tyrosyl-DNA phosphodiesterase 1 (TDP1): qHTS in cells in absence of CPT | AID 686978, 2013 | DT40 Tdp1-/- hTDP1 cells, no CPT, ATP luminescence, 48 h | hit rate 15% among 420,000 | Potency, µM (highest dose often 46.2 µM), inactives show top-dose activity change, negative = growth inhibition, hits mostly inhibitors; further: potency means the concentration at half of the fitted maximal effect; on the % scale 0 is the no-effect control and ±100 the full control effect; nearly all actives have a fitted effect of over 55% in size
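Luminescent ATP content (CellTiter-Glo) served as the growth readout. Knockout chicken DT40 cells expressing human TDP1 were exposed to compounds without camptothecin for a minimum 48 hr at 37 °C.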
Chronic BCR inh: blocks chronic active B-cell receptor signaling; ABC-DLBCL IkBa-CBG/CBR reporter, luminescence ratio, 4 h; Potency, µM (titrated, usually from 46.1 µM), for the others: at the top dose activity change, negative = inhibition, actives largely listed as inhibitors; hit rate 0.05% among 340,000; active means well fitted inhibition curve with a large enough effect in the signal ratio, with a control signal flat, not every such curve was filed as active; inconclusive means small, poorly fitted or top-dose-only effect, or effect the other way, or a change in a side signal; the % refers to the signal ratio;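 further: potency means the concentration at half of the fitted maximal effect; plate controls were basal doxycycline-induced cells for no effect and cells given 10 µM MG132 for full effect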
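Concentration-response series (up to 46 uM) were applied to TMD8 dual-reporter cells for 4 h at 37C with doxycycline. Green/red ratio, after filter-overlap correction, defined %Activity; red signal alone was normalised to basal cells and zero luminescence.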
* = called active by the depositor; ? = inconclusive; · = no result shown. Unless noted, the call rests on the fitted dose curve; in most records, active means well fitted curve in the direction sought with a large enough effect; inconclusive means small, poorly fitted or top-dose-only effect, or another doubt; inactive means no such curve, though single readings can be large; an effect the other way counts as inactive or inconclusive.

SMILES	IL-1B inflam inh	SW480 rerep	TDP1 cell CPT	MCF10A rerep	TDP1 cell noCPT	Chronic BCR inh
CC(=O)N1CCN(c2nc(CC(C)C)c3c(c2C#N)CCC3)CC1	-9.5	-9.6%	-28.0%	13.7%	?	-0.3%
CCC(C)NC(=O)Cc1c(C)c2cc3c(cc2oc1=O)OC(C)(C)CC3 (centres undefined)	16.7	3.9%	?	16.4%	14.6µM*	-3.3%
Cn1nc(-c2ccccc2)c(CSc2ccccc2Cl)c1Cl	-18.2	5.8µM*	?	7.31µM*	10.3µM*	?
O=c1cc(N2CCOCC2)oc2c(-c3ccccc3)cccc12	·	·	8.2µM*	·	7.31µM*	·
CCOC(=O)CSc1nc2c(sc(=S)n2-c2ccccc2OC)c(=O)n1-c1ccccc1OC	-64.0*	7.5%	-23.9%	10.0%	?	?
Oc1cccc(/C=N/Nc2cc(N3CCOCC3)nc(N3CCOCC3)n2)c1	-54.0*	5.8µM*	16.4µM*	?	14.6µM*	?
O=C(c1ccccc1F)n1c2c(c3ccccc31)CCCC2	13.4	?	23.1µM*	14.6µM*	?	-0.8%
O=C(Nc1ccc(N2CCOCC2)cc1N1CCOCC1)c1ncoc1-c1cccc(F)c1	?	0.4%	?	23.9%	?	-0.1%
COc1ccc(CCN(C)C2CC(=O)N(c3ccccc3)C2=O)cc1OC (centres undefined)	21.0	-19.1%	9.2µM*	7.4%	?	-9.4%
CCCn1nc(C(=O)NCC(C)(C)N2CCOCC2)c2ccccc2c1=O	5.2	1.3%	-20.6%	0.8%	-15.4%	-1.5%
COC(=O)C1=C(C)N(Cc2ccc(OC)cc2)C(=O)/C1=C\c1ccco1	18.8	0.1%	25.9µM*	13.0%	16.4µM*	-6.6%
COc1ccc2c(-c3ccccc3)cc(SCC(=O)NC(N)=O)nc2c1	17.4	-38.1%	-29.2%	5.8µM*	-10.2%	-2.2%
O=C(O)c1n[nH]c2c1CC(C1CCCCC1)CC2 (centres undefined)	-9.8	?	-23.4%	6.1%	-8.9%	7.7%
O=C(CSc1ccccc1F)NC(=O)NC1CCCC1	2.9	·	?	·	?	·
COc1ccc(CNC(=O)Cn2ncc3c(=O)oc4ccccc4c32)c(OC)c1	·	·	-26.3%	·	-23.2%	·
Cc1ccc(N2CCN(C(=O)C3CCN(S(=O)(=O)c4ccc5c(c4)oc(=O)n5C)CC3)CC2C)cc1 (centres undefined)	·	·	5.8µM*	·	3.66µM*	·
Cc1ccc(C)c(S(=O)(=O)N/N=C/c2ccc(N3CCOCC3)cc2)c1	-9.4	0.3%	?	-0.1%	?	-1.1%
CC(C)(C)c1ccc(-c2n[nH]c(=S)n2Cc2ccccc2)cc1	-15.8	-6.9%	?	?	11.6µM*	?
COc1ccc(CNc2nc3ccccc3n2CCN2CCOCC2)cc1	-10.0	0.4%	-21.1%	?	20.6µM*	-0.2%
CC(C)[C@H](NC(N)=O)C(=O)Nc1cccc(S(=O)(=O)N2CCOCC2)c1	11.7	2.7%	-1.2%	3.2%	-16.9%	-1.2%
O=C(COc1ccc2c(-c3ccccc3)cc(=O)oc2c1)Nc1ccc(CN2CCOCC2)cc1	-11.1	2.6%	20.6µM*	-1.0%	?	?
CCc1ccc(OC)c(S(=O)(=O)Nc2ccc(Cc3ccncc3)cc2)c1	-76.1*	?	7.31µM*	?	8.2µM*	?
O=c1c(-c2cc(F)cc(F)c2)nc2cnc(N3CCOCC3)nc2n1C[C@H]1CCCO1	·	·	9.0%	·	13.2%	·
COc1ccc(CCCN2CCC(CN3CCNC(=O)C3=O)CC2)cc1OC	-0.8	11.3%	?	-42.8%	-10.3%	·
Oc1c(C(Nc2cccc(C(F)(F)F)c2)c2ccncc2)ccc2cccnc12 (centres undefined)	60.1	11.6µM*	16.4µM*	?	18.4µM*	?
COC1=Nc2ccccc2/C=C\c2ccccc21	0.9	·	-11.1%	·	-14.5%	·
Cc1ccc(C2=NOC(=O)/C2=C\c2ccccc2)cc1	-11.6	-13.0%	?	-1.4%	?	·
